Data taken from PubChem BioAssay (NCATS).
“And” between values parts separate entries of the source, which are not always exact repeats. Equal entries are not always repeated. Records with an inconclusive call do not appear. The source made the active and inactive calls. Unless noted, the call rests on the fitted dose curve; in most records, active means well fitted curve in the direction sought with a large enough effect; inconclusive means small, poorly fitted or top-dose-only effect, or another doubt; inactive means no such curve, though single readings can be large; an effect the other way counts as inactive or inconclusive.

How the values were obtained:
[1] = biological target: Peroxisome proliferator-activated receptor alpha (Homo sapiens) (UniProt Q07869); assay: qHTS assay for small molecule agonists of the peroxisome proliferator-activated receptor alpha (PPARalpha) signaling pathway (AID 651778); conditions: PathHunter PPARalpha complementation, chemiluminescence, 6 h; max response: stronger effect = higher value; further: % of control where 0% means no effect
Outline: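 Chemiluminescence from complemented enzyme reported PPARalpha activation in cells after 6 hr of compound treatment at 37 C. The detection reagent was incubated for 60 min at room temperature, and compounds were scored as agonists.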

[2] = qHTS for compounds that reverse cellular toxicity of Amyloid beta (A-beta) peptide in yeast: LOPAC Validation Assay (AID 720559);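 further: plate controls were DMSO for no effect and equimolar ferric chloride plus clioquinol rescue for full effect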
Outline: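 Yeast expressing toxic A-beta grown with pinned compounds at 30 C for 48 hr. Growth measured as absorbance at 600 nm; data normalized to DMSO and to an equimolar FeCl3/clioquinol mixture as positive control.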

[3] = qHTS for Activators of Parkin Expression: LOPAC Validation Assay (NLuc Reporter) (AID 720572;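 further: 0% = DMSO and 100% = positive control compound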)
Outline: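 Parkin promoter-driven FLuc/NLuc neuronal reporter cells; 24 h plating, 7-pt dose response, 24 h at 37 C/5% CO2; FLuc then NanoLuc reagent, 10 min each, luminescence; DMSO/positive control normalized.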

[4] = qHTS for Activators of Parkin Expression: LOPAC Validation Assay (FLuc Reporter) (AID 720573;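 further: 0% = DMSO and 100% = positive control compounds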)
Outline: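 Neuronal cell line stably expressing FLuc/NLuc coincidence reporter under the Parkin promoter, 1,500 cells/well, dosed 24 h after seeding in 7-point series for 24 h at 37 C. FLuc luminescence read; normalized to DMSO and positive control (100%).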

[5] = qHTS assay for small molecule agonists of the antioxidant response element (ARE) signaling pathway measured by Nrf2-dependant transcriptional activity (AID 720636; active means well fitted curve in the direction sought with a large enough effect in the repeat runs; an effect the other way counts as inactive or inconclusive;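 further: HepG2 cells with an ARE-driven luciferase reporter; % of control where 0% means no effect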)
Outline: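 HepG2 ARE-luc reporter line, 1% dialyzed FBS; 6 hr attachment at 37 C, compound pinned in, 16 hr at 37 C/5% CO2; ONE-Glo, 30 min RT, luminescence read.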

[6] = qHTS assay for small molecule agonists of the antioxidant response element (ARE) signaling pathway measured by Nrf2-dependant transcriptional activity - cell viability counter screen (AID 720653; active means well fitted curve in the direction sought with a large enough effect in the repeat runs; an effect the other way counts as inactive or inconclusive; further: on the % scale 0 is the no-effect control and ±100 the full control effect); conditions: ARE-bla HepG2 viability, CellTiter-Glo ATP luminescence, 16 h; max response: stronger effect = lower value
Outline: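 Cytotoxicity counter screen: intracellular ATP quantified by CellTiter-Glo luminescence in the same ARE-bla HepG2 plates, after 16 h compound exposure and a 2 h beta-lactamase substrate step.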

[7] = biological target: T1, Hexokinase-4 (Homo sapiens) + Glucokinase regulatory protein (Homo sapiens) (UniProt P35557+Q14397); assay: qHTS assay for inhibitors of recombinant human GCK-GKRP interaction: Diaphorase-coupled assay (AID 743205)
Outline: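 Compounds pre-incubated 20 min with substrate, then 10 nM GST-GCK with 10 nM FLAG-GKRP added. GCK activity coupled via G6PDH and diaphorase to resorufin (5 mM glucose, 0.4 mM ATP, 0.15 mM NADP+, pH 7.6), read kinetically over 30 minutes at Ex 525/Em 590 nm.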

[8] = biological target: T1, Hexokinase-4 (Homo sapiens) + Glucokinase regulatory protein (Homo sapiens); assay: qHTS assay for inhibitors of recombinant human GCK-GKRP interaction: ADP-Glo assay (AID 743206);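 further: plate controls were DMSO plus enzyme for no effect and no enzyme for full effect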
Outline: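 GST-GCK and FLAG-GKRP (15 nM each in the dispensed mix, with 2 uM S6P) react with 0.4 mM ATP and 5 mM glucose (final) in Hepes pH 7.6 for 60 min at room temperature. ADP is measured by ADP-Glo luminescence.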

[9] = biological target: T1, Hexokinase-4 (Homo sapiens) + Glucokinase regulatory protein (Homo sapiens); assay: qHTS assay for inhibitors of recombinant human GCK-GKRP interaction: HTRF assay (AID 743207);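 further: 0% = DMSO with GCK present and -100% = DMSO wells lacking GCK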
Outline: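 HTRF binding of 5 nM GST-GCK and 5 nM FLAG-GKRP with 2 uM S6P in pH 7.1 Hepes buffer (MgCl2, KCl, DTT, Tween 20, BSA). Anti-FLAG XL665 and anti-GST donor added, 60 min at room temperature; 665/615 nm read, normalized to with- and without-GCK controls.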

[10] = qHTS Assay for Identifying Gametocytocidal Compounds (AID 743244);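 further: on the % scale 0 is the no-effect control and ±100 the full control effect; actives lower the fluorescent signal which means gametocytes are killed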; conditions: P. falciparum 3D7 stage III-V gametocytes, alamarBlue, 72 h; max response: stronger effect = lower value
Outline: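 Using 20,000 stage III–V 3D7 gametocytes per well, compounds were incubated 72 h under 37 °C/5% CO2. Viability was then assessed by 24 h alamarBlue reduction, measured fluorometrically at 525/598 nm.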

[11] = qHTS assay for cell viability of HEK293 cells (AID 743288); conditions: ATP luminescence (CellTiter-Glo), 18 h; max response: stronger effect = lower value; further: on the % scale 0 is the no-effect control and ±100 the full control effect; nearly all actives have a fitted effect of over 50% in size
Outline: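 Parental HEK293 cells, 2,000 per well, preincubated at least 5 h at 37 C, then exposed to compounds in DMSO for 18 h at 37 C. Viability by CellTiter-Glo ATP luminescence after 30 min at room temperature.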

[12] = qHTS assay for cell viability of the p53RE-bla HCT-116 cell line (AID 743292); further: on the % scale 0 is the no-effect control and ±100 the full control effect; nearly all actives have a fitted effect of over 55% in size
Outline: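 Luminescent ATP quantitation (CellTiter-Glo) served as the viability read-out; reagent was added after 16 h compound exposure at 37 C and read after 30 min at room temperature. Cells: p53RE-bla HCT-116, 4,000 per well.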

[13] = qHTS assay for small molecule antagonists of the retinoid-related orphan receptor gamma (ROR-gamma) signaling pathway - cell viability counter screen (AID 720652; active means well fitted curve in the direction sought with a large enough effect in the repeat runs; an effect the other way counts as inactive or inconclusive;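 further: compound exposure lasted 16 hr before ATP read; on the % scale 0 is the no-effect control and ±100 the full control effect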)
Outline: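 CHO cells carrying TET-inducible ROR and RORE-luciferase reporter, plated 5 hr, then dosed with compound plus doxycycline. After 16 hr at 37 C, viability read as intracellular ATP by CellTiter-Glo luminescence.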

[14] = biological target: Nuclear receptor ROR-gamma (Homo sapiens) (UniProt P51449); assay: qHTS assay for small molecule antagonists of the retinoid-related orphan receptor gamma (ROR-gamma) signaling pathway (AID 651802);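 further: luciferase reporter luminescence driven by ROR response element; on the % scale 0 is the no-effect control and ±100 the full control effect; nearly all actives have a fitted effect of over 60% in size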
Outline: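 CHO cells with TET-inducible ROR-gamma and RORE-luciferase reporter, dosed then doxycycline-induced. After 16 h at 37C, One-Glo luminescence read; decreased signal indicates antagonism.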

[15] = biological target: Arylsulfatase A (Homo sapiens) (UniProt P15289); assay: qHTS screen for enhancers of Arylsulfatase A (ASA1): LOPAC Validation Assay (AID 720538); further: 0% is about no effect
Outline: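 SV40-transformed fibroblasts from an MLD patient (ASA-I179S) were treated with compound for 48 h at 37 C. They were then lysed with 0.5 mM pNCS substrate (final) for 14 h at room temperature and stopped with NaOH; signal read by fluorescence (Ex 525/Em 598 nm), with increase denoting enhanced activity.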

[16] = qHTS profiling for inhibitors of Plasmodium falciparum (3D7) proliferation (AID 743322; call rule not given here;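 further: infected erythrocytes exposed to compound for 72 h before lysis; 100% = DMSO vehicle wells and 0% = 0.29 µM artemisinin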); conditions: P. falciparum 3D7 proliferation, at 28.7 µM (top of the series)
Outline: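 Erythrocytes infected with P. falciparum (0.3% parasitemia, 2.5% hematocrit) incubated with compounds 72 h at 37 C, 5% CO2. Lysis with saponin/Triton buffer containing SYBR Green I, overnight at room temperature in the dark; DNA fluorescence (485/535 nm) normalised to 0.29 uM artemisinin and DMSO.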

[17] = qHTS profiling for inhibitors of Plasmodium falciparum (DD2) proliferation (AID 743323; call rule not given here); conditions: at 28.7 µM (top of the series), lower = more inhibition
Outline: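 SYBR Green fluorescence (ex 485, em 535 nm) of lysed cultures gives parasite DNA content; wells normalized to artemisinin (0.29 uM) and DMSO controls. Infected red cells: 0.3% parasitemia, 2.5% hematocrit, 72 h, 37 C.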

Chain of Peroxisome proliferator-activated receptor alpha (Homo sapiens) (Q07869 whole entry, looked up): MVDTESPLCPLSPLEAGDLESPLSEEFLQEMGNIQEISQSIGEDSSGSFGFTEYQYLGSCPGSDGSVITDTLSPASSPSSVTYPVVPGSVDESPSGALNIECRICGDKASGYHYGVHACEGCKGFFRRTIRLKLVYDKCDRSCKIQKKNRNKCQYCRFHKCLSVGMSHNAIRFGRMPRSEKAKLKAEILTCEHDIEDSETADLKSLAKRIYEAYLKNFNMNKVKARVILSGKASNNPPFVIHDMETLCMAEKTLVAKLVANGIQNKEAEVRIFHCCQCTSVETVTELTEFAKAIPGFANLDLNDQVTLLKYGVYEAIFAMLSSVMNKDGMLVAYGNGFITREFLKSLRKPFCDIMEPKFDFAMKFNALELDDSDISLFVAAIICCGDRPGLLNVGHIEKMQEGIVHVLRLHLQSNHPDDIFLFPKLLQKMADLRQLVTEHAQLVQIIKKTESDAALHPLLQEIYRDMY
T1 sequence (P35557 whole entry, looked up): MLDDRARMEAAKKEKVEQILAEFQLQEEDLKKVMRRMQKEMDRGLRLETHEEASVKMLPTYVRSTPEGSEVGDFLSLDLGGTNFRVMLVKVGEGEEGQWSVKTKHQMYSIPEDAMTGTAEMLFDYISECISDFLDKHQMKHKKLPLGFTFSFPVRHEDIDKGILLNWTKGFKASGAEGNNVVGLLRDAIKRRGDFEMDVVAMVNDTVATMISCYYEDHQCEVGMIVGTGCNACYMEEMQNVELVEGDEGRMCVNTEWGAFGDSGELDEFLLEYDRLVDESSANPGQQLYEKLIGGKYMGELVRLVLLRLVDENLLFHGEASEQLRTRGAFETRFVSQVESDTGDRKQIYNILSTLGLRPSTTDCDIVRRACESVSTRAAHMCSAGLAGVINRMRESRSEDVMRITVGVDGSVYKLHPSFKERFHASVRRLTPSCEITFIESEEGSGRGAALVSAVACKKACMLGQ
T1 sequence (Q14397 whole entry, looked up): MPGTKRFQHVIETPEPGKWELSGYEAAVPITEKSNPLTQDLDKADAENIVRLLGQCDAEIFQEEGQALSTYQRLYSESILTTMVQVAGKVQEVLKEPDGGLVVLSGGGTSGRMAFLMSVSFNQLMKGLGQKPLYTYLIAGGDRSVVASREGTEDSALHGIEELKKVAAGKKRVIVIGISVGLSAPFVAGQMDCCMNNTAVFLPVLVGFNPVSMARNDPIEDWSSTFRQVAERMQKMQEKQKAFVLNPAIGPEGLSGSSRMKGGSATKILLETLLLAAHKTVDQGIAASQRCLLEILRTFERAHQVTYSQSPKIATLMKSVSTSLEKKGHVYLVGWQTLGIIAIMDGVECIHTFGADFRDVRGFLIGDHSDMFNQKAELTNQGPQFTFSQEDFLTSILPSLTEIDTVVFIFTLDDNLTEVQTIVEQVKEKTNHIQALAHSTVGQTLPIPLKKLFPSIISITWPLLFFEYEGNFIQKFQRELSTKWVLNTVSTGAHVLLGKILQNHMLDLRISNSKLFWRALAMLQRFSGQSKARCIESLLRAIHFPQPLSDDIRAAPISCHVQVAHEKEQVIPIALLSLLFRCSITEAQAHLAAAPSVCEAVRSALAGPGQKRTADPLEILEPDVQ
Chain of Arylsulfatase A (Homo sapiens) (P15289 whole entry, looked up): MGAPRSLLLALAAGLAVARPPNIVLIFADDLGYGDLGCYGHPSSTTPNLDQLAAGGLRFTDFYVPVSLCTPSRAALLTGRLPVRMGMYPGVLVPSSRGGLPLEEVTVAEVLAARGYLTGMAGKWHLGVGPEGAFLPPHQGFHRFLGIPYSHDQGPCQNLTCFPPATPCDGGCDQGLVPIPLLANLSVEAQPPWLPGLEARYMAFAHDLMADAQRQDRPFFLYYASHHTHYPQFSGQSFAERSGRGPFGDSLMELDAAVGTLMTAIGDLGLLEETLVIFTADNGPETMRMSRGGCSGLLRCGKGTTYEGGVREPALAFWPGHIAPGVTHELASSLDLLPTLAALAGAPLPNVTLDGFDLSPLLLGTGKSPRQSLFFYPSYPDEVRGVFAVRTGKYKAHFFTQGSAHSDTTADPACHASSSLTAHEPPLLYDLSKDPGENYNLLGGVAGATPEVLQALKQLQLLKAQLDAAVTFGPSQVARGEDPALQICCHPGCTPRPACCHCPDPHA
Chain of Nuclear receptor ROR-gamma (Homo sapiens) (P51449 whole entry, looked up): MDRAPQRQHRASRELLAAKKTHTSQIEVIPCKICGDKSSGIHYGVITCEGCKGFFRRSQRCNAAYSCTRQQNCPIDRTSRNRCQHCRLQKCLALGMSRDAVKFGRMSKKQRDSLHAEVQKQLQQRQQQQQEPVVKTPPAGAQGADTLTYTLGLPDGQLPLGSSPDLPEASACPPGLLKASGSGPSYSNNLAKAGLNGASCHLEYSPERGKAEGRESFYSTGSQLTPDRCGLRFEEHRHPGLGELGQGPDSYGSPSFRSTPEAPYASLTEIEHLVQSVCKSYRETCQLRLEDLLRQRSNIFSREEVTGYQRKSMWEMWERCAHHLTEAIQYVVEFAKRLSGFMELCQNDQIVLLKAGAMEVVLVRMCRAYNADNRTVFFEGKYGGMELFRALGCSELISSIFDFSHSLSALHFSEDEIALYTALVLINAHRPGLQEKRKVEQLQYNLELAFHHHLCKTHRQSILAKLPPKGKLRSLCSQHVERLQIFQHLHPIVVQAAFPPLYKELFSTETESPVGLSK

C[C@](N)(Cc1ccc(O)c(O)c1)C(=O)O
inactive: max response [1] -1.06% | outcome [2] | outcome [3] | Potency [4] | outcome [5] | max response [6] -0.408% | Potency [7] | Potency [8] | Potency [9] | max response [10] 9.51% | max response [11] -5.13% | Potency [12]

O=C(CCCN1CCC(O)(c2ccc(Cl)cc2)CC1)c1ccc(F)cc1
inactive: max response [1] -1.35% | outcome [2] | outcome [3] | Potency [4] | outcome [5] | max response [6] -9.04% | max response [11] -20.6% | Potency [12]

CC(C)Cc1ccc(C(C)C(=O)O)cc1 (stereo not given)
inactive: max response [1] -0.128% | outcome [2] | outcome [3] | Potency [4] | outcome [5] | max response [6] 3.8% | Potency [7] | Potency [8] | Potency [9] | max response [10] 19.9% and 9.6% | max response [11] -10% | Potency [12]

Cn1c(=O)c2[nH]cnc2n(C)c1=O
inactive: max response [1] -1.61% | outcome [2] | outcome [3] | Potency [4] | outcome [5] | Potency [13] | max response [6] 0.323% | Potency [7] | Potency [8] | Potency [9] | max response [10] 2.17% and 13.8% | max response [11] 2.06% | Potency [12]

COc1ccc2[nH]cc(CCNC(C)=O)c2c1
inactive: max response [1] -3.03% and -8.27% and 0.529% | Potency [14] | Potency [15] | outcome [2] | outcome [3] | Potency [4] | outcome [5] | Potency [13] | max response [6] -10.7% and -6.82% and 8.47% | Potency [7] | Potency [8] | Potency [9] | max response [10] 6.15% and 3.87% | max response [11] -9.99% and -9.18% and -3.1% | Potency [12]

CN(C)CCOC(c1ccccc1)c1ccccc1
85.5%: remaining parasite growth % (stronger effect = lower value) [16]
inactive: max response [1] -3.61% | Potency [15] | outcome [2] | outcome [3] | Potency [4] | outcome [5] | max response [6] -12% | Potency [7] | Potency [8] | Potency [9] | max response [10] -13.8% and 10.9% | max response [11] -15% | Potency [12]
32.1%: activity, percent of control [17]
